According to PubChem BioAssay AID602192 (The Scripps Research Institute Molecular Screening Center, 2012):
Out of some 2,400 compounds screened, about 750 (31%) were called active.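 How the source made its calls: active means mean activation across replicates above the hit cutoff set in the earlier primary screen (cut at about 8% in these data); inactive means the rest.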 Not all results are given here.

Target: Melanocortin receptor 4 (Homo sapiens) (UniProt P32245)
Assay: MC4R beta-arrestin agonists, retest, confirmation, cell-based, luminescence, U2OS (AID 602192)
Conditions: U2OS MC4R beta-arrestin recruitment, at 8.9 µM, stronger effect = higher value, scaled DMSO 0%, Melanotan II 100%

Melanocortin receptor 4 (Homo sapiens), sequence (P32245 whole entry, looked up): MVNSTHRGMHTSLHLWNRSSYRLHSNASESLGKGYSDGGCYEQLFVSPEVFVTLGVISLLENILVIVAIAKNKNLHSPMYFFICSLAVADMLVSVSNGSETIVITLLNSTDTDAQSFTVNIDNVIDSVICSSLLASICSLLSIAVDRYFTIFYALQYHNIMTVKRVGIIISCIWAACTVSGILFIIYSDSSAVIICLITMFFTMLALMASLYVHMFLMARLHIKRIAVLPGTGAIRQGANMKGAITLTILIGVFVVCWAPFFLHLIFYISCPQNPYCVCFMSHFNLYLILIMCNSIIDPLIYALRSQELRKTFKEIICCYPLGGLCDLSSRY

activation, inactive:
COc1ccc(OCC(=O)Nc2ccc(N3CCC(C)CC3)cc2)cc1 2.6%, Cc1ccc(S(=O)(=O)NCCC(=O)Nc2ccc(C)c(Cl)c2)cc1C 3.25%, Brc1ccc(-c2csc(N/N=C/c3cccnc3)n2)cc1 -2.16%, CC(C)c1ccc2c(c1)c(SC(C)(C)C)c(CC(C)(C)C(=O)O)n2Cc1ccc(Cl)cc1 6.79%, Cc1ccc(NC(=O)Nc2ccccc2)c(Br)c1 3.05%, COc1ccc(Cn2c(C)c(C)c(C#N)c2NC(=O)Nc2ccc(F)cc2)cc1 2.83%, Cc1cccc(NC(=O)Nc2cccc(Oc3c(F)c(F)c(F)c(F)c3F)c2)c1 -1.61%, Cc1ccc(C(=O)Nc2ccc(NC(=O)c3cccs3)cc2)c(C)c1 2.47%, Fc1ccccc1/C=N/Nc1cc(N2CCCCC2)ncn1 -2.37%, COCCN(CCOC)S(=O)(=O)c1ccc(C(=O)Nc2nc3c(s2)CCc2ccccc2-3)cc1 0.54%, CC(=O)Nc1ccc(NC(=O)c2sc3nc4c(c(-c5ccc(C)cc5)c3c2N)CCC4)cc1 5.71%, Oc1ccccc1N1CCN(c2ncnc3sc(-c4ccccc4)cc23)CC1 3.16%, O=C(CCCCCN1C(=O)c2cccc3cccc(c23)C1=O)NCc1ccco1 6.44%, Cc1cccc(C)c1OC(=O)CSc1nnc(-c2ccccc2)o1 2.94%, Cc1ccc(Nc2nnc(SCC(=O)c3cc4ccccc4o3)s2)cc1C 1.84%, COc1ccc(/C=N/NC(=O)Nc2ccc3nsnc3c2)c(OC)c1 -0.12%, COc1c(Cl)cc(C(=O)Nc2ccc(Cl)cn2)cc1Cl 2.15%, COC(=O)c1sccc1NC(=O)CCC1CCCC1 0.35%, Cc1ccc(-n2cc3ccc([N+](=O)[O-])cc3n2)cc1 5.74%, O=C(CCCCCn1c(=S)[nH]c2cc3c(cc2c1=O)OCO3)N1CCN(c2ccc(F)cc2)CC1 5.47%, CCOc1ccc(/C=C/C(=O)OCC(=O)c2ccccc2OC)cc1OC 4.4%, O=C(NCCc1c[nH]c2ccc(Cl)cc12)c1ccc([N+](=O)[O-])cc1 3.47%, COC(=O)c1sccc1NC(=O)c1cc(OC)c(OC)c(OC)c1 3.33%, Cc1cc(OCc2cc(C(=O)NCc3cc(C(C)C)no3)no2)cc(C)c1Cl -1.7%, COc1ccccc1NC(=O)Nc1nnc(Cc2ccc(F)cc2)s1 4.89%

activation, active:
CC(=O)Nc1cc(-c2ccccc2F)cn2c(-c3cccc(C(F)(F)F)c3)cnc12 19%, Cc1ccc(CCC(=O)Nc2ncc(Cc3cc(Cl)ccc3Cl)s2)o1 15.2%, CCN1CCN(CCNC(=O)c2ccc(/C=C3/Sc4ccccc4N(Cc4cccc(C)c4)C3=O)cc2)CC1 9.47%, Cc1csc(NC(=O)c2ccc(-c3ccc(Cl)cc3Cl)o2)n1 9.09%, CC(=O)Nc1ccc(-c2csc(NC(=O)Nc3ccccc3)n2)cc1 26.9%, COc1cccc(CNCCc2c[nH]c3ccccc23)c1OCc1ccccc1F 32%, CCCOc1ccc(C(=O)C(CCC(CNCC)C(=O)c2ccc(OCCC)cc2)CNCC)cc1 (stereo unspecified) 47%, O=C(Nc1nc(-c2ccc(-c3ccccc3)cc2)cs1)c1cnccn1 10.5%, CC(C)Oc1c(Br)cc(Br)cc1/C=N/NC(N)=S 13.3%, NC(N)=Nc1nc(-c2ccccc2)c2cc(Cl)ccc2n1 19.8%, COc1ccccc1-c1cc(NC(C)=O)c2ncc(-c3ccc(F)cc3)n2c1 15.2%
